# Data published in PubChem BioAssay AID1159580 (chemical genetic matrix, 2015).
# About 2,000 (36%) of roughly 5,500 compounds were called active. Not shown: some 18% with an inconclusive outcome. This is one part of the list. A number with no mark means an inactive call. Rule as the data show it: active = normalized growth mostly below about 0.91 (no sharp cut-off); inconclusive = no clear call, values can overlap the other calls; inactive = mostly above about 0.92.
# Test: chemical genetic growth profiling, strain panel (AID 1159580);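 also: tested at 20 µM; growth read once vehicle control cultures reached saturation at 30 °C; 1 = growth at the plate median or of vehicle wells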
# Settings: growth OD
smiles,measurement,setting,value
COc1cc(C(=O)N2CCOCC2)cc(OC)c1OC,normalized growth,"S. cerevisiae deletion strains, locus YJR075W, strain HOC1, stronger effect = lower value",1
same,normalized growth,"S. cerevisiae deletion strains, locus YKL009W, strain mrt4, stronger effect = lower value",0.926
same,normalized growth,"S. cerevisiae deletion strains, locus YKL068W, stronger effect = lower value",0.988
same,normalized growth,"S. cerevisiae deletion strains, locus YKL085W, strain MDH1 (second series), stronger effect = lower value",0.353 (active)
same,normalized growth,"S. cerevisiae deletion strains, locus YKL085W, strain MDH1, stronger effect = lower value",0.353 (active)
same,normalized growth,"S. cerevisiae deletion strains, locus YKL160W, strain elf1, stronger effect = lower value",1
same,normalized growth,"S. cerevisiae deletion strains, locus YKL190W, strain CNB1, stronger effect = lower value",1.01
same,normalized growth,"S. cerevisiae deletion strains, locus YKR001C, strain vps1, stronger effect = lower value",0.127 (active)
same,normalized growth,"S. cerevisiae deletion strains, locus YKR026C, strain gcn3, stronger effect = lower value",0.975
same,normalized growth,"S. cerevisiae deletion strains, locus YKR091W, strain srl3, stronger effect = lower value",0.977
same,normalized growth,"S. cerevisiae deletion strains, locus YLL001W, strain dnm1, stronger effect = lower value",0.987
same,normalized growth,"S. cerevisiae deletion strains, locus YLL026W, stronger effect = lower value",0.984
same,normalized growth,"S. cerevisiae deletion strains, locus YLL041C, strain sdh2, stronger effect = lower value",0.981
same,normalized growth,"S. cerevisiae deletion strains, locus YLR027C, strain aat2, stronger effect = lower value",1.01
same,normalized growth,"S. cerevisiae deletion strains, locus YLR039C, strain RIC1, stronger effect = lower value",1.04
same,normalized growth,"S. cerevisiae deletion strains, locus YLR058C, strain SHM2, stronger effect = lower value",1.01
same,normalized growth,"S. cerevisiae deletion strains, locus YLR102C, strain apc9, stronger effect = lower value",0.102 (active)
same,normalized growth,"S. cerevisiae deletion strains, locus YLR113W, strain HOG1, stronger effect = lower value",0.999
same,normalized growth,"S. cerevisiae deletion strains, locus YLR221C, strain rsa3, stronger effect = lower value",0.968
same,normalized growth,"S. cerevisiae deletion strains, locus YLR258W, strain gsy2, stronger effect = lower value",1.01
same,normalized growth,"S. cerevisiae deletion strains, locus YLR262C, strain YPT6 (second series), stronger effect = lower value",1.02
same,normalized growth,"S. cerevisiae deletion strains, locus YLR262C, strain YPT6, stronger effect = lower value",1.06
same,normalized growth,"S. cerevisiae deletion strains, locus YLR268W, strain sec22, stronger effect = lower value",0.0891 (active)
same,normalized growth,"S. cerevisiae deletion strains, locus YLR320W, strain mms22, stronger effect = lower value",0.982
same,normalized growth,"S. cerevisiae deletion strains, locus YLR330W, strain CHS5, stronger effect = lower value",1
same,normalized growth,"S. cerevisiae deletion strains, locus YLR342W, strain FKS1 (second series), stronger effect = lower value",1.06
same,normalized growth,"S. cerevisiae deletion strains, locus YLR342W, strain FKS1, stronger effect = lower value",0.967
same,normalized growth,"S. cerevisiae deletion strains, locus YLR357W, strain rsc2, stronger effect = lower value",0.998
same,normalized growth,"S. cerevisiae deletion strains, locus YLR370C, strain arc18, stronger effect = lower value",1
same,normalized growth,"S. cerevisiae deletion strains, locus YLR371W, strain rom2, stronger effect = lower value",0.0857 (active)
same,normalized growth,"S. cerevisiae deletion strains, locus YLR384C, strain iki3, stronger effect = lower value",0.984
same,normalized growth,"S. cerevisiae deletion strains, locus YLR418C, strain cdc73, stronger effect = lower value",0.102 (active)
same,normalized growth,"S. cerevisiae deletion strains, locus YML016C, strain PPZ1, stronger effect = lower value",1.01
same,normalized growth,"S. cerevisiae deletion strains, locus YML032C, strain rad52, stronger effect = lower value",0.845 (active)
same,normalized growth,"S. cerevisiae deletion strains, locus YML120C, strain ndi1, stronger effect = lower value",0.985
same,normalized growth,"S. cerevisiae deletion strains, locus YML124C, strain tub3, stronger effect = lower value",0.158 (active)
same,normalized growth,"S. cerevisiae deletion strains, locus YMR058W, strain fet3, stronger effect = lower value",0.987
same,normalized growth,"S. cerevisiae deletion strains, locus YMR078C, strain ctf18, stronger effect = lower value",0.205 (active)
same,normalized growth,"S. cerevisiae deletion strains, locus YMR125W, strain sto1, stronger effect = lower value",0.993
same,normalized growth,"S. cerevisiae deletion strains, locus YMR129W, stronger effect = lower value",0.982
same,normalized growth,"S. cerevisiae deletion strains, locus YMR205C, strain PFK2, stronger effect = lower value",0.982
same,normalized growth,"S. cerevisiae deletion strains, locus YMR223W, strain ubp8, stronger effect = lower value",0.0851 (active)
same,normalized growth,"S. cerevisiae deletion strains, locus YMR231W, strain pep5, stronger effect = lower value",0.975
same,normalized growth,"S. cerevisiae deletion strains, locus YMR263W, strain SAP30, stronger effect = lower value",1
same,normalized growth,"S. cerevisiae deletion strains, locus YMR307W, strain GAS1, stronger effect = lower value",1.06
same,normalized growth,"S. cerevisiae deletion strains, locus YNL067W, strain RPL9B, stronger effect = lower value",1
same,normalized growth,"S. cerevisiae deletion strains, locus YNL071W, strain lat1, stronger effect = lower value",0.987
same,normalized growth,"S. cerevisiae deletion strains, locus YNL128W, strain TEP1, stronger effect = lower value",1
same,normalized growth,"S. cerevisiae deletion strains, locus YNL153C, strain GIM3, stronger effect = lower value",0.997
same,normalized growth,"S. cerevisiae deletion strains, locus YNL183C, strain NPR1, stronger effect = lower value",0.967
same,normalized growth,"S. cerevisiae deletion strains, locus YNL209W, strain ssb2, stronger effect = lower value",0.981
same,normalized growth,"S. cerevisiae deletion strains, locus YNL233W, strain BNI4, stronger effect = lower value",0.992
same,normalized growth,"S. cerevisiae deletion strains, locus YNL248C, strain rpa49, stronger effect = lower value",0.991
same,normalized growth,"S. cerevisiae deletion strains, locus YNL250W, strain rad50, stronger effect = lower value",0.531 (active)
same,normalized growth,"S. cerevisiae deletion strains, locus YNL271C, strain bni1, stronger effect = lower value",0.214 (active)
same,normalized growth,"S. cerevisiae deletion strains, locus YNL298W, strain CLA4, stronger effect = lower value",0.456 (active)
same,normalized growth,"S. cerevisiae deletion strains, locus YNL307C, strain MCK1, stronger effect = lower value",0.0679 (active)
same,normalized growth,"S. cerevisiae deletion strains, locus YNL322C, strain KRE1 (second series), stronger effect = lower value",0.975
same,normalized growth,"S. cerevisiae deletion strains, locus YNL322C, strain KRE1, stronger effect = lower value",1.01
same,normalized growth,"S. cerevisiae deletion strains, locus YNR049C, strain mso1, stronger effect = lower value",0.971
same,normalized growth,"S. cerevisiae deletion strains, locus YNR052C, strain pop2, stronger effect = lower value",1.04
same,normalized growth,"S. cerevisiae deletion strains, locus YOL006C, strain TOP1, stronger effect = lower value",1.05
same,normalized growth,"S. cerevisiae deletion strains, locus YOL147C, strain pex11, stronger effect = lower value",0.829 (active)
same,normalized growth,"S. cerevisiae deletion strains, locus YOR001W, strain rrp6, stronger effect = lower value",0.967
same,normalized growth,"S. cerevisiae deletion strains, locus YOR061W, strain CKA2, stronger effect = lower value",1.01
same,normalized growth,"S. cerevisiae deletion strains, locus YOR069W, strain VPS5, stronger effect = lower value",1.01
same,normalized growth,"S. cerevisiae deletion strains, locus YOR070C, strain gyp1, stronger effect = lower value",0.982
same,normalized growth,"S. cerevisiae deletion strains, locus YOR080W, strain dia2, stronger effect = lower value",0.979
same,normalized growth,"S. cerevisiae deletion strains, locus YOR083W, strain WHI5, stronger effect = lower value",1.01
same,normalized growth,"S. cerevisiae deletion strains, locus YOR106W, strain vam3, stronger effect = lower value",1.01
same,normalized growth,"S. cerevisiae deletion strains, locus YOR136W, strain idh2, stronger effect = lower value",0.0963 (active)
same,normalized growth,"S. cerevisiae deletion strains, locus YOR144C, strain elg1, stronger effect = lower value",1.01
same,normalized growth,"S. cerevisiae deletion strains, locus YOR184W, strain ser1, stronger effect = lower value",0.0727 (active)
same,normalized growth,"S. cerevisiae deletion strains, locus YOR231W, strain MKK1, stronger effect = lower value",1.01
same,normalized growth,"S. cerevisiae deletion strains, locus YOR265W, strain rbl2, stronger effect = lower value",1
same,normalized growth,"S. cerevisiae deletion strains, locus YOR270C, strain vph1, stronger effect = lower value",0.978
same,normalized growth,"S. cerevisiae deletion strains, locus YOR290C, strain snf2, stronger effect = lower value",1.01
same,normalized growth,"S. cerevisiae deletion strains, locus YOR316C, strain cot1, stronger effect = lower value",0.0956 (active)
same,normalized growth,"S. cerevisiae deletion strains, locus YPL051W, strain arl3, stronger effect = lower value",0.993
same,normalized growth,"S. cerevisiae deletion strains, locus YPL055C, strain LGE1, stronger effect = lower value",1
same,normalized growth,"S. cerevisiae deletion strains, locus YPL078C, strain atp4, stronger effect = lower value",0.982
same,normalized growth,"S. cerevisiae deletion strains, locus YPL106C, strain sse1, stronger effect = lower value",0.998
same,normalized growth,"S. cerevisiae deletion strains, locus YPL240C, strain hsp82, stronger effect = lower value",1
same,normalized growth,"S. cerevisiae deletion strains, locus YPL241C, strain CIN2, stronger effect = lower value",1.01
same,normalized growth,"S. cerevisiae deletion strains, locus YPL256C, strain CLN2, stronger effect = lower value",1.07
same,normalized growth,"S. cerevisiae deletion strains, locus YPR119W, strain clb2, stronger effect = lower value",0.143 (active)
same,normalized growth,"S. cerevisiae deletion strains, locus YPR141C, strain kar3, stronger effect = lower value",1.03
same,normalized growth,"S. cerevisiae deletion strains, locus YPR163C, strain tif3, stronger effect = lower value",0.0748 (active)
same,normalized growth,"S. cerevisiae deletion strains, locus YPR167C, strain met16, stronger effect = lower value",0.0923 (active)
same,normalized growth,"S. cerevisiae deletion strains, strain wtn01, stronger effect = lower value",0.0623 (active)
same,normalized growth,"S. cerevisiae strains, strain wild type, stronger effect = lower value",1.01
